# Results: PubChem BioAssay
# For some of these results: Results with a measured potency or affinity are listed apart. Active and inactive are the calls of the source.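 How the source made its calls, unless noted: active means calcium signal ratio cut to more than 3 SD under the fully stimulated control mean yet still positive, in both repeats and the primary screen; inactive means the rest.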
# How the values were obtained:
# [1] = system: TRPC4 beta (transient receptor potential cation channel C4), mouse; test: activators of mouse TRPC4 channel, confirmation, cell-based, Fluo4 calcium, HEK293 TRPC4beta/mu-opioid, duplicates, 10 µM (AID 2426;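 active means fluorescence ratio normalized to control raised more than 50% in primary screen plus both repeat runs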;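 on activation: percent rise of integrated ratio over buffer wells lacking compound which define 0%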); settings: Fluo4 calcium fluorescence, at 10 µM; hits give high values
# [2] = system: transient receptor potential cation channel C4 beta (TRPC4), mouse; test: activators of mouse TRPC4 channel, confirmation, cell-based, second round, Fluo4, HEK293 TRPC4beta/mu-opioid, 1 µM (AID 2461;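 active means primary screen active and over 50% activation in each of two duplicate runs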;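 on activation: 0% = wells without test compound as baseline of integrated fluorescence ratio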); settings: Fluo4 calcium fluorescence, at 1 µM; hits give high values
# [3] = system: TRPC4 (transient receptor potential cation channel C4 beta), mouse; test: positive allosteric modulators of mouse TRPC4, confirmation, cell-based, second round, Fluo-4, HEK293 TRPC4beta/mu-opioid, 1 µM (AID 2554;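 active means primary screen hit whose fluorescence ratio, in both repeats, exceeds the weak agonist control mean by 3 SD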); settings: DAMGO EC20, Fluo-4 calcium flux, at 1 µM; hits give high values
# [4] = system: TRPC4 beta (transient receptor potential cation channel C4), mouse; test: positive allosteric modulators of mouse TRPC4, confirmation, cell-based, Fluo-4, HEK293 TRPC4beta/mu-opioid (AID 2555;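 active means primary screen hit whose calcium fluorescence ratio, in both repeats, exceeds the weak agonist control mean by 3 SD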); settings: DAMGO EC20, Fluo-4 calcium flux, at 10 µM; hits give high values
# [5] = target: Short transient receptor potential channel 4 (Mus musculus) (UniProt Q9QUQ5); test: inhibitors of mouse TRPC4 channel, confirmation, cell-based, Fluo4, HEK293 TRPC4beta/mu-opioid (AID 2636;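 active means calcium signal cut by more than 3 SD below the full-agonist control yet still positive, in both repeats and the earlier primary screen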); settings: DAMGO, Fluo4 calcium flux, at 10 µM; hits give high values
# [6] = target: Short transient receptor potential channel 4 (Mus musculus) (UniProt Q9QUQ5); test: inhibitors of mouse TRPC4 channel, confirmation, cell-based, second round, Fluo4, HEK293 TRPC4beta/mu-opioid, 1 µM (AID 2637); settings: Fluo4 calcium flux, DAMGO, at 1 µM; hits give high values
# [7] = target: Short transient receptor potential channel 4 (Mus musculus) (UniProt Q9QUQ5); test: TRPC4 positive allosteric modulators, dose response, cell-based, HEK293 TRPC4/mu-opioid, Fluo-4 calcium, EC20 DAMGO (AID 434941;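 active means earlier screen potentiator hit that boosts the TRPC4 ion channel at some dose, with a dose response; inactive means no potentiation, no dose response, or not a prior hit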;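 further: calcium entry triggered by an EC20 dose of DAMGO at the co-expressed mu-opioid receptor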)
# [8] = target: Short transient receptor potential channel 4 (Mus musculus) (UniProt Q9QUQ5); test: mouse TRPC4 channel inhibitors, dose response, cell-based, HEK293 TRPC4/mu-opioid, Fluo-4 calcium (AID 434942;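 active means primary screen inhibitor hit that blocks the TRPC4 channel at some tested dose, yielding a dose curve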)
# [9] = target: Short transient receptor potential channel 6 (Mus musculus) (UniProt Q61143); test: inhibition of mouse TRPC6 channel, confirmation, selectivity assay for TRPC4 inhibitor project, cell-based, HEK293, membrane potential dye, duplicate (AID 434948;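 active means active in primary screen and both duplicates, each dropping signal beyond three positive-control SD with fluorescence still positive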); settings: HEK293 TRPC6, membrane potential dye fluorescence, at 10 µM, stimulated with maximal-effect acetylcholine; hits give high values
# [10] = target: Short transient receptor potential channel 6 (Mus musculus) (UniProt Q61143); test: activation of mouse TRPC6 channel, confirmation, selectivity assay for TRPC4 activator project, cell-based, HEK293, membrane potential dye, duplicate (AID 434950;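 active means membrane potential signal rise above negative control mean plus 3 SD in both duplicates, also active in the earlier TRPC4 screen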;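 on activation: 0% = buffer only wells and 100% = acetylcholine maximal-effect wells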); settings: HEK293 TRPC6, membrane potential fluorescence, at 10 µM; hits give high values
# [11] = target: Short transient receptor potential channel 6 (Mus musculus) (UniProt Q61143); test: TRPC6 potentiation by TRPC4 potentiator hits, confirmation, selectivity assay for TRPC4 potentiator project, HEK293 cells, membrane potential dye, duplicate (AID 434952;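 active means compound raising the membrane signal above positive-control mean plus 3 SD in both repeats, and a primary screen hit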); settings: HEK293 TRPC6, membrane potential dye fluorescence, at 10 µM, maximal acetylcholine added after compound; hits give high values
# [12] = target: Short transient receptor potential channel 4 (Mus musculus) (UniProt Q9QUQ5); test: calcium flux activators in TRPC4/5HT1a cells, counter-screen for TRPC4 activator project, cell-based, second counter screen, HEK293 TRPC4/5HT1a, Fluo-4 (AID 434977;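 active means calcium signal rise above buffer-control mean plus 5 SD in both duplicates, and also a hit in the primary screen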;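 on activation: plate controls were assay buffer for no effect and maximal serotonin response for full effect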); settings: Fluo-4 calcium flux, at 10 µM; hits give high values
# [13] = calcium flux inhibitors in TRPC4/5HT1a cells, confirmation, counter-screen for TRPC4 inhibitor project, cell-based, second counter screen, HEK293 TRPC4/5HT1a, Fluo-4 (AID 434978;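 active means primary screen active whose calcium signal fell more than 3 SD beyond the full-serotonin control mean in both duplicate plates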;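 further: serotonin given first at submaximal then at maximal dose after compound preincubation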); settings: Fluo-4 calcium flux, at 10 µM, serotonin added to trigger calcium flux; hits give high values
# [14] = system: TRPC4 (mouse), co-expressed with 5HT1a in HEK293; test: calcium flux potentiators in TRPC4/5HT1a cells, confirmation, counter-screen for TRPC4 potentiator project, cell-based, second counter screen, HEK293 TRPC4/5HT1a, Fluo-4 (AID 434979;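 active means signal rise over 3 SD above mean of control wells given weak agonist, in both repeats and first screen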); settings: Fluo-4 calcium flux, at 10 µM, serotonin added at its EC20 dose; hits give high values
# [15] = calcium flux activation in mu-opioid HEK293 cells, confirmation, counter-screen for TRPC4 activator project, cell-based, HEK293 mu-opioid receptor line (AID 449723;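 active means hit in primary screen, with calcium signal over 5 SD above buffer well mean in both duplicates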;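 further: counter screen cells carry the mu-opioid receptor alone and lack TRPC4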); settings: Fluo-4 calcium fluorescence, at 10 µM; hits give high values
# [16] = calcium flux enhancement in mu-opioid HEK293 cells, confirmation, counter-screen for TRPC4 allosteric potentiator project, cell-based, HEK293 mu-opioid receptor line (AID 449724;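 active means calcium signal rise more than 3 SD above the low-dose agonist control mean, in both duplicate plates and the primary screen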); settings: Fluo-4 calcium flux, at 10 µM, compound added before EC20 DAMGO stimulus; hits give high values
# Sequence of Short transient receptor potential channel 4 (Mus musculus) (Q9QUQ5 whole entry, looked up): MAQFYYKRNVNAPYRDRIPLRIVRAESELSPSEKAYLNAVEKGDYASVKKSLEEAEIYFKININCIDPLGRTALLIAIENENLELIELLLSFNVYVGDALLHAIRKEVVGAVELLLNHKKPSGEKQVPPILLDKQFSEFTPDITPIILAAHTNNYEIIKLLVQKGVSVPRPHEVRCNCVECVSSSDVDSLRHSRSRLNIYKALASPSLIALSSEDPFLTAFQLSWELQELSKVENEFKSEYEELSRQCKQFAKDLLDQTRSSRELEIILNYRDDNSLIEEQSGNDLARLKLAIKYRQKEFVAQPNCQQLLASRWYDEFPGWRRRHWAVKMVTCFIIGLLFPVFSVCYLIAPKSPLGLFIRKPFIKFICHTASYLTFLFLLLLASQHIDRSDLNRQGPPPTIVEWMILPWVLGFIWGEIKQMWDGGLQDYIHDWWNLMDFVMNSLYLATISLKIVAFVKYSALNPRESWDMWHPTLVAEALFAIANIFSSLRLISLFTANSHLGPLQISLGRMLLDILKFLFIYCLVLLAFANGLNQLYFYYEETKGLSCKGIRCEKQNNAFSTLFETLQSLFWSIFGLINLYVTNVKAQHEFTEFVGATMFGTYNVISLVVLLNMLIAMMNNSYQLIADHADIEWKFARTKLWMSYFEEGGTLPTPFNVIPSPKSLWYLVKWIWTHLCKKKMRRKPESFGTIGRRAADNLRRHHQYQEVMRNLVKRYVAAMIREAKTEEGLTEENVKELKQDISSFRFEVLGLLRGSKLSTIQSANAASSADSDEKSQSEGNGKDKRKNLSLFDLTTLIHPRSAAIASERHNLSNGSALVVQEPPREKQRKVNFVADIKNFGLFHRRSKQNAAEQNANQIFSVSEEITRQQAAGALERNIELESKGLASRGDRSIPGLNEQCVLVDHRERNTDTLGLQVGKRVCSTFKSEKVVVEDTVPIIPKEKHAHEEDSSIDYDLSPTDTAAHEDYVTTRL
# Sequence of Short transient receptor potential channel 6 (Mus musculus) (Q61143 whole entry, looked up): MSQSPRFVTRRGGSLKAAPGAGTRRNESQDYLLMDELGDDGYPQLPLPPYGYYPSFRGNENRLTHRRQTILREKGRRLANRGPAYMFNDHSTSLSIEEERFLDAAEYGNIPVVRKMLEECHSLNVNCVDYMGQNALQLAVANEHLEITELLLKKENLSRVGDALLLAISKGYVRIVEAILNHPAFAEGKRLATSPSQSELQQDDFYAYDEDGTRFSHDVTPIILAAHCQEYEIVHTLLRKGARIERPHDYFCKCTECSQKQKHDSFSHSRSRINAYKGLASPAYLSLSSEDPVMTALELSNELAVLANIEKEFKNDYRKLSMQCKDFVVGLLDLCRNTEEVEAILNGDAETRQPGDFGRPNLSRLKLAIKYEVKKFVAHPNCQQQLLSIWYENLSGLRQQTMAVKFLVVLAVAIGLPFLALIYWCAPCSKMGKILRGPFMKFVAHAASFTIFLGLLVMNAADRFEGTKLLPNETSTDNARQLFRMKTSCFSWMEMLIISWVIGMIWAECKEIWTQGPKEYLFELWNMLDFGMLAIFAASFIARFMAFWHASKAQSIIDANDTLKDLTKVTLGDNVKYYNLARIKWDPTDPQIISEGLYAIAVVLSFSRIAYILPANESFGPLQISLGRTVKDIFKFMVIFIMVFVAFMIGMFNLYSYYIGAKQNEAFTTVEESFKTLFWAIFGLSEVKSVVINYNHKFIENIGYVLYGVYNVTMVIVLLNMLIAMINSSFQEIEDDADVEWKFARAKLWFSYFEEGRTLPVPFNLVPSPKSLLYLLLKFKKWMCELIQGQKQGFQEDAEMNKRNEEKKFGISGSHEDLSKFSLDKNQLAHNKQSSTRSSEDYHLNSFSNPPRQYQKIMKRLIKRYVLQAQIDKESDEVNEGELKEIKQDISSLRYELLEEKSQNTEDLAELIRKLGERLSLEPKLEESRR
smiles,measurement,setting,value
CCC1CCCCN1S(=O)(=O)c1ccc(C(=O)N(CCCN(C)C)c2nc3cc4c(cc3s2)OCO4)cc1 (stereo unspecified),activation,[1],191% (active)
same,outcome,[2],inactive
same,outcome,[3],inactive
same,outcome,[4],inactive
same,outcome,[5],inactive
same,outcome,[6],inactive
same,outcome,[7],inactive
same,outcome,[8],inactive
same,outcome,[9],inactive
same,outcome,[10],inactive
same,outcome,[11],inactive
same,activation,[12],23.1% (active)
same,outcome,[13],inactive
same,outcome,[14],inactive
same,outcome,[15],inactive
same,outcome,[16],inactive
O=C(NCC(c1cccs1)N1CCOCC1)c1ccc(Cl)c([N+](=O)[O-])c1 (stereo unspecified),activation,[1],135% (active)
same,outcome,[2],inactive
same,outcome,[3],inactive
same,outcome,[4],inactive
same,outcome,[5],inactive
same,outcome,[6],inactive
same,outcome,[7],inactive
same,outcome,[8],inactive
same,outcome,[9],inactive
same,outcome,[10],inactive
same,outcome,[11],inactive
same,activation,[12],21.6% (active)
same,outcome,[13],inactive
same,outcome,[14],inactive
same,outcome,[15],inactive
same,outcome,[16],inactive
CCN1/C(=C\c2ccc3cc(C)ccc3[n+]2CC)Sc2cc(C)c(C)cc21,activation,[1],177% (active)
same,outcome,[2],inactive
same,outcome,[3],inactive
same,potentiation,[4],59% (active)
same,outcome,[5],inactive
same,outcome,[6],inactive
same,outcome,[7],inactive
same,outcome,[8],inactive
same,outcome,[9],inactive
same,outcome,[10],inactive
same,outcome,[11],inactive
same,activation,[12],66.7% (active)
same,outcome,[13],inactive
same,potentiation,[14],41.7% (active)
same,activation,[15],152% (active)
same,activation,[16],1520% (active)
CN(CCOc1ccc(Br)cc1)CC(O)c1ccccc1 (stereo unspecified),activation,[1],71% (active)
same,outcome,[2],inactive
same,outcome,[3],inactive
same,outcome,[4],inactive
same,outcome,[5],inactive
same,outcome,[6],inactive
same,outcome,[7],inactive
same,outcome,[8],inactive
same,outcome,[9],inactive
same,activation,[10],41.5% (active)
same,outcome,[11],inactive
same,activation,[12],12.6% (active)
same,outcome,[13],inactive
same,outcome,[14],inactive
same,outcome,[15],inactive
same,outcome,[16],inactive
Cc1ccn(CC(=O)NC2CCCN(Cc3ccc(CC(C)C)cc3)C2)n1 (stereo unspecified),activation,[1],170% (active)
same,outcome,[2],inactive
same,outcome,[3],inactive
same,outcome,[4],inactive
same,outcome,[5],inactive
same,outcome,[6],inactive
same,outcome,[7],inactive
same,outcome,[8],inactive
same,outcome,[9],inactive
same,activation,[10],61% (active)
same,outcome,[11],inactive
same,activation,[12],50.5% (active)
same,outcome,[13],inactive
same,outcome,[14],inactive
same,outcome,[15],inactive
same,outcome,[16],inactive
CCOc1ccc(CN2CCNC(=O)C2CC(=O)NCCc2ccccn2)cc1 (stereo unspecified),activation,[1],145% (active)
same,outcome,[2],inactive
same,outcome,[3],inactive
same,outcome,[4],inactive
same,outcome,[5],inactive
same,outcome,[6],inactive
same,outcome,[7],inactive
same,outcome,[8],inactive
same,outcome,[9],inactive
same,outcome,[10],inactive
same,outcome,[11],inactive
same,activation,[12],49% (active)
same,outcome,[13],inactive
same,outcome,[14],inactive
same,outcome,[15],inactive
same,outcome,[16],inactive
CC1CC(C)CN(CCCNC(=O)c2ccc3c(c2)N(Cc2ccccc2)C(=O)c2ccccc2S3=O)C1 (stereo unspecified),activation,[1],106% (active)
same,activation,[2],54% (active)
same,outcome,[3],inactive
same,outcome,[4],inactive
same,outcome,[5],inactive
same,outcome,[6],inactive
same,outcome,[7],inactive
same,outcome,[8],inactive
same,outcome,[9],inactive
same,outcome,[10],inactive
same,outcome,[11],inactive
same,activation,[12],23.8% (active)
same,outcome,[13],inactive
same,outcome,[14],inactive
same,outcome,[15],inactive
same,outcome,[16],inactive
COc1ccc(N2CCN(Cc3nc4ccccc4n3C)CC2)cc1,activation,[1],154% (active)
same,outcome,[2],inactive
same,outcome,[3],inactive
same,outcome,[4],inactive
same,outcome,[5],inactive
same,outcome,[6],inactive
same,outcome,[7],inactive
same,outcome,[8],inactive
same,outcome,[9],inactive
same,outcome,[10],inactive
same,outcome,[11],inactive
same,outcome,[12],inactive
same,outcome,[13],inactive
same,outcome,[14],inactive
same,outcome,[15],inactive
same,outcome,[16],inactive
CC(COc1ccccc1)N1CCC(CO)(CCc2ccccc2)CC1 (stereo unspecified),outcome,[1],inactive
same,outcome,[2],inactive
same,outcome,[3],inactive
same,outcome,[4],inactive
same,outcome,[5],inactive
same,outcome,[6],inactive
same,outcome,[7],inactive
same,outcome,[8],inactive
same,outcome,[9],inactive
same,activation,[10],95.5% (active)
same,outcome,[11],inactive
same,outcome,[12],inactive
same,outcome,[13],inactive
same,outcome,[14],inactive
same,outcome,[15],inactive
same,outcome,[16],inactive
COC(=O)c1cc(N2CCNCC2)nc2ccccc12,outcome,[1],inactive
same,outcome,[2],inactive
same,outcome,[3],inactive
same,potentiation,[4],47% (active)
same,outcome,[5],inactive
same,outcome,[6],inactive
same,outcome,[7],inactive
same,outcome,[8],inactive
same,outcome,[9],inactive
same,outcome,[10],inactive
same,outcome,[11],inactive
same,activation,[12],18.6% (active)
same,outcome,[13],inactive
same,potentiation,[14],13.8% (active)
same,outcome,[15],inactive
same,outcome,[16],inactive
COc1ccc(C(CNC(=O)COc2ccccc2OC)N(C)C)cc1OC (stereo unspecified),activation,[1],133% (active)
same,outcome,[2],inactive
same,outcome,[3],inactive
same,outcome,[4],inactive
same,outcome,[5],inactive
same,outcome,[6],inactive
same,outcome,[7],inactive
same,outcome,[8],inactive
same,outcome,[9],inactive
same,activation,[10],35% (active)
same,outcome,[11],inactive
same,outcome,[12],inactive
same,outcome,[13],inactive
same,outcome,[14],inactive
same,outcome,[15],inactive
same,outcome,[16],inactive
O=C1/C(=C\c2cc([N+](=O)[O-])ccc2O)SC(=S)N1Cc1ccc(Cl)cc1,activation,[1],147% (active)
same,outcome,[2],inactive
same,outcome,[3],inactive
same,potentiation,[4],21% (active)
same,outcome,[5],inactive
same,outcome,[6],inactive
same,outcome,[7],inactive
same,outcome,[8],inactive
same,outcome,[9],inactive
same,activation,[10],529% (active)
same,"potentiation, percent of control",[11],192% (active)
same,activation,[12],147% (active)
same,outcome,[13],inactive
same,potentiation,[14],21% (active)
same,activation,[15],158% (active)
same,activation,[16],5450% (active)
CCn1c(N2CCN(C(=S)NCC(C)C)CC2)nc2ccccc21,activation,[1],98% (active)
same,outcome,[2],inactive
same,outcome,[3],inactive
same,outcome,[4],inactive
same,outcome,[5],inactive
same,outcome,[6],inactive
same,outcome,[7],inactive
same,outcome,[8],inactive
same,outcome,[9],inactive
same,activation,[10],39.5% (active)
same,outcome,[11],inactive
same,activation,[12],27.9% (active)
same,outcome,[13],inactive
same,outcome,[14],inactive
same,outcome,[15],inactive
same,outcome,[16],inactive
Cc1cc(CSC(=N)N)c(CSC(=N)N)cc1C,activation,[1],178% (active)
same,activation,[2],67% (active)
same,outcome,[3],inactive
same,outcome,[4],inactive
same,outcome,[5],inactive
same,outcome,[6],inactive
same,outcome,[7],inactive
same,outcome,[8],inactive
same,outcome,[9],inactive
same,outcome,[10],inactive
same,outcome,[11],inactive
same,activation,[12],46% (active)
same,outcome,[13],inactive
same,outcome,[14],inactive
same,outcome,[15],inactive
same,outcome,[16],inactive
CCN1CCN(c2ncnc3sc(C)c(-c4ccccc4)c23)CC1,activation,[1],107% (active)
same,outcome,[2],inactive
same,outcome,[3],inactive
same,outcome,[4],inactive
same,outcome,[5],inactive
same,outcome,[6],inactive
same,outcome,[7],inactive
same,outcome,[8],inactive
same,outcome,[9],inactive
same,outcome,[10],inactive
same,outcome,[11],inactive
same,outcome,[12],inactive
same,outcome,[13],inactive
same,outcome,[14],inactive
same,outcome,[15],inactive
same,outcome,[16],inactive
Cc1ccc(NC(=O)CNCC(c2ccccc2)N(C)C)cc1F (stereo unspecified),activation,[1],95% (active)
same,outcome,[2],inactive
same,outcome,[3],inactive
same,outcome,[4],inactive
same,outcome,[5],inactive
same,outcome,[6],inactive
same,outcome,[7],inactive
same,outcome,[8],inactive
same,outcome,[9],inactive
same,activation,[10],44% (active)
same,outcome,[11],inactive
same,outcome,[12],inactive
same,outcome,[13],inactive
same,outcome,[14],inactive
same,outcome,[15],inactive
same,outcome,[16],inactive
